Screening results deposited in PubChem BioAssay by National Center for Advancing Translational Sciences (NCATS).
Rows were chosen to be rich in hits. Some 2.4% of all compounds tested hit in one or more screens of this group.
D2 ag-1: HTS Assay for Allosteric Agonists of the Human D2 Dopamine Receptor: Primary Screen for Agonists | D(2) dopamine receptor (Homo sapiens), P14416 | 340,000 tested, 0.53% active | AID 485358, 2010 | HEK293 T-REx D2 cells, calcium flux agonist mode | activation, % at 2 µM;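 active = activation over 3 SD above normal in the single-dose calcium agonist read, cut at about 30% in these data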
Target sequence (P14416 whole entry, looked up): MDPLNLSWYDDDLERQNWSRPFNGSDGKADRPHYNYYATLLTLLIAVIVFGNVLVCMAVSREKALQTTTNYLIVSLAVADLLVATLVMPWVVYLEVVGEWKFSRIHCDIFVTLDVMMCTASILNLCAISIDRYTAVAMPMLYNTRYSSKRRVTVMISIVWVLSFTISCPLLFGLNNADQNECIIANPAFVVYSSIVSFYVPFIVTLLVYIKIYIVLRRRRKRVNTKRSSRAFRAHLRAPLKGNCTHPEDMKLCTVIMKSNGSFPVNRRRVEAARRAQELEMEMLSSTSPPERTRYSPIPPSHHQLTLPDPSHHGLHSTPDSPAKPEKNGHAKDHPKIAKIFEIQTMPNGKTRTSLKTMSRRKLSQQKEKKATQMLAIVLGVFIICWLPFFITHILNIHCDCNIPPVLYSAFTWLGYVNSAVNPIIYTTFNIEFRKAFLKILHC
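HEK293 Trex D2 cells, tetracycline-induced, o/n 30 C 5% CO2; no-wash Ca dye, RT 30–90 min; 10-cycle baseline, 23 nl cpd added, kinetic Ca read 180 s; agonist hits = positive Ca response.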
D2 PAM-1: Beta-Arrestin HTS for Positive Allosteric Modulators of the Human D2 Dopamine Receptor: Potentiators. D(2) dopamine receptor (Homo sapiens), P14416. DiscoveRx D2 beta-arrestin cells, luminescence, 90 min; 100% = 57 uM dopamine signal. AID 624464, 2012. 360,000 tested, 0.23% active. potentiation, % (no concentration beside the values); in the data active = potentiation above about 50%; inconclusive = mostly about 30% to 49%
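PathHunter D2 cells, attached overnight at 37 deg C, received compound in DMSO plus dopamine at EC20 (50 nM final) for 90 min at 37 deg C. Beta-arrestin recruitment was read as luminescence after 1 h with detection reagent at ambient temperature.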
D2 antag: HTS Assay for Allosteric Antagonists of the Human D2 Dopamine Receptor: Primary Screen for Antagonists | D(2) dopamine receptor (Homo sapiens), P14416 | HEK293 TREx D2 cells, calcium flux, dopamine EC80 | inhibition, % at 10 µM | 340,000 tested, 2% active | AID 485344, 2010; in the data active = inhibition above about 30%; inactive = below that, where a call was filed
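Tetracycline-induced HEK293 TREx cells expressing D2 receptor forced-coupled to calcium signalling, loaded with no-wash calcium dye. Compounds added and calcium flux read 180 s, then dopamine added at EC80 and read a further 180 s.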
D2 ag-2: Beta-Arrestin HTS for Positive Allosteric Modulators of the Human D2 Dopamine Receptor: Agonists. AID 624465, 2012. activation, % (concentration not given with the values). D(2) dopamine receptor (Homo sapiens), P14416. DiscoveRx PathHunter D2 beta-arrestin, luminescence, 90 min; 100% = 57 uM dopamine signal. 360,000 tested, 0.084% active; in the data active = activation above about 40%; inconclusive = between about 15% and that limit
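Agonist mode: compounds alone added to overnight-plated D2 PathHunter cells for 90 min at 37 C, with 57 uM final dopamine (EC100) defining full response. Beta-arrestin recruitment detected by chemiluminescent reagent, read after 1 h at ambient temperature.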
D2 PAM-2: HTS Assay for Positive Allosteric Modulators of the Human D2 Dopamine Receptor: Primary Screen for Potentiators; D(2) dopamine receptor (Homo sapiens), P14416; HEK293 T-REx D2, calcium flux, EC20 dopamine potentiation; potentiation, % at 10 µM; 340,000 tested, 0.34% active;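 active = potentiation over 3 SD above the plate norm, cut at about 30% in these data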
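Potentiation of an EC20 dopamine calcium response is measured in a force-coupled, tetracycline-inducible Hek293 Trex D2 line. Compound-only kinetic reads over 180 s flag agonists before dopamine addition.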
Each line names hits and unclear results; the compound was inactive in the other large screens.

O=C(CBr)c1ccc([N+](=O)[O-])c(CS(=O)(=O)c2ccc(Cl)cc2)c1	D2 ag-2 54
CN(C)/C=N/c1cc(=O)[nH]c(=O)n1CC1CC1	none
CCOC(=O)C1(CCOC)CCCCC1=O (stereo not given)	none (no result: D2 ag-1, D2 antag, D2 PAM-2)
CCn1cc(S(=O)(=O)c2cccc(Cl)c2)c(=O)c2cc(F)c(N3CCN(C)CC3)cc21	none (no result: D2 PAM-1, D2 antag, D2 ag-2, D2 PAM-2)
COc1ccccc1/C=C/C(=O)Nc1ccc2c(c1)OCCO2	D2 antag 34.4
CCCCN(C(=O)c1ccc2c(c1)OCO2)C1CCS(=O)(=O)C1 (stereo not given)	none
Cc1ccc2nc(NCCC(=O)O)nc(-c3ccccc3)c2c1	D2 PAM-2 31
Cc1ccc(C)c(OCCC(=O)NNC(=O)c2ccccc2)c1	none
Cc1ccc(Cl)c(OCCCCN(C)Cc2ccccc2)c1	D2 antag 45
Nc1cc(C(F)(F)F)ccc1Nc1ccccc1	D2 antag 67.1
CCOC(=O)C(=CNCC(=O)OC)C(=O)OCC	D2 antag 36
COc1ccc(OCC(=O)Nc2ccc3c(c2)nc(CN2CCCC2)n3C)cc1	D2 antag 45
NC(=O)c1ccsc1NC(=O)C1CCCN1S(=O)(=O)c1ccc(Cl)cc1 (stereo not given)	none
O=C(Nc1cccc(-c2cccc(F)c2)c1)C1CCN(Cc2ccco2)CC1	D2 antag 56
O=C1c2ccc([N+](=O)[O-])cc2S(=O)(=O)N1Cc1ccccc1	D2 PAM-1 72, D2 ag-2 inconclusive
CCOc1ccc(NC(=O)N2CCN(C(=O)c3nsc4ccccc34)CC2)cc1	none (no result: D2 ag-1, D2 PAM-1, D2 antag, D2 ag-2)
CC1(c2ccc(OC(F)F)cc2)NC(=O)N(CC(=O)Nc2cccc(F)c2)C1=O (stereo not given)	D2 ag-1 33
COc1cccc2cc(C(C)N(CCCN3CCOCC3)C(=S)Nc3ccc(C)c(C)c3)oc12 (stereo not given)	none
O=C(CSc1nc(N2CCOCC2)nc(N2CCOCC2)n1)Nc1ccc(Cl)cc1Cl	D2 antag 33.1
CCOC(=O)C1=NN(C(=O)c2ccc(C)cc2)C(O)(c2ccc(Cl)cc2)C1 (stereo not given)	D2 ag-1 31
Cc1cccc(C)c1OCC(=O)OCC(=O)c1ccc2c(c1)NC(=O)CO2	D2 antag 30
COc1ccc(-n2c(N)c(-c3nc4ccccc4n3C)sc2=S)cc1	D2 antag 34
Cc1ccc(N2CC(C(=O)OCc3ccc([N+](=O)[O-])cc3)CC2=O)cc1 (stereo not given)	D2 PAM-2 31
Cc1ccc(-n2nc3c(N4CCC(C(=O)NCc5ccc(C)o5)CC4)nnc(C)c3c2C)cc1	D2 PAM-2 31.3
COc1ccc(OCC(=O)Nc2ccccc2C(=O)N2CCOCC2)cc1	D2 PAM-2 36
Nc1ccc(C2=Nc3cccc4cccc(c34)N2)cc1	D2 ag-2 inconclusive
CN1OC[C@@H]2CN3C(=O)N(c4cccc5ccccc45)c4ccccc4[C@@H]3C[C@@H]21	none (no result: D2 ag-1, D2 antag, D2 PAM-2)
COc1ccc(OC)c(CN2CCN(c3ccccc3OC)CC2)c1	none
Cc1ccc(NC(=S)N(CCCN2CCCC(C)C2)Cc2ccco2)cc1C (stereo not given)	D2 antag 46 (no result: D2 ag-1)
COc1ccc(S(=O)(=O)Nc2cc3c(cc2N2CCOCC2)n(C)c(=O)n3C)cc1	none (no result: D2 PAM-1, D2 antag, D2 ag-2)
CCCOc1ccc(CN(C(=O)c2nc(SC(C)C)ncc2Cl)C2CCS(=O)(=O)C2)cc1 (stereo not given)	none (no result: D2 PAM-1, D2 antag, D2 ag-2)
COc1ccc2cc3cc(C(=O)NCCN4CCN(c5ccccc5F)CC4)oc3nc2c1	D2 antag 38
COc1ccc(CN2CCN(C(=O)c3ccco3)CC2)c(OC)c1OC	D2 PAM-1 60, D2 ag-2 46 (no result: D2 ag-1, D2 antag, D2 PAM-2)
Cc1ccc(C)c(N2CCN(CCCNC(=O)Cn3c(=O)c4cccn4c4cccnc43)CC2)c1	D2 antag 63
CNC(=O)c1ccccc1NC(=O)c1ccco1	D2 PAM-2 34
COc1cccc(-c2ccc3ncnc(NCc4cccc(C)c4)c3c2)c1	none (no result: D2 PAM-1, D2 ag-2)
COc1ccc(-c2cc(C(=O)Nc3cc(Br)ccc3O)no2)cc1	D2 antag 36
O=[N+]([O-])c1ccc(OCCCCN2CCc3ccccc3C2)cc1	D2 antag 62.1
Cc1cc(C)c2c(n1)nn1c(NCCCN3CCOCC3)cc(C)nc21	none (no result: D2 ag-1, D2 antag, D2 PAM-2)
